Hit rate of the full screen: of about 360,000 compounds, about 1,100 (0.31%) were called active. This is one part of a sample in which actives are shown more often than they occur. Unmarked numbers belong to inactive results. Rule as the data show it: active = activity change below about -30%; inactive = the rest.
% is scaled to controls: 0 for no effect and ±100 for the full control effect.

This experiment concerns cytosolic chaperonin (CCT/TRiC complex). Put plainly: High-Throughput Screening for Modulators of Cytosolic Chaperonin Activity. Conditions: purified chaperonin ATPase assay, HTRF ADP detection, 30 min; stronger effect = lower value. The text has this: The eukaryotic chaperonin named TRiC (for TCP-1 ring complex), also called CCT (for chaperonin containing TCP1), is an essential and conserved chaperone required for the folding and activation of 10-15% of the proteins encoded by the human genome. […] Despite its central role in cellular folding, little is known about TRiC mechanism and mode of substrate binding. Currently, no specific TRiC inhibitors are available. Given the early promise of other chaperone-directed inhibitors as cancer therapeutics (e.g. HSP90 inhibitors), inhibitors of TRiC activity may also selectively target transformed cells and have potential use as therapeutics for cancer.
To this end, a miniaturized assay was developed to screen against the Molecular Libraries Small Molecule Repository (MLSMR).
NIH Chemical Genomics Center [NCGC]
NIH Molecular Libraries Probe Centers Network [MLPCN]
Assay Submitter (PI): Judith Frydman, Stanford University
1.5 uL/well TRiC enzyme suspended in buffer (30 mM TRIS pH7.4, 100 mM KCl, 5 mM MgCl2, 1 mM DTT) was added with BioRAPTR FRD dispenser at 40 nM or 20 nM (based on the enzymatic activity of used batches) final concentration to a white solid bottom medium binding 1536-well plate (Greiner Bio-One, Monroe, NC), and quickly spanned down. 23 nl/well of compound solutions in DMSO were added with a pintool transfer (Kalypsis, San Diego, CA) at a single 76 uM final concentration. Next, 1.5 µl/well ATP was dispensed with BioraptR at 10 uM final concentration after which the plates were incubated at 37 deg C for 30 min. HTRF(R) Transcreener(R) ADP (Cisbio US, Bedford, MA) detection reagents were prepared accordingly to the protocol and dispensed into the plate (1.5 uL/well each), incubated for 30 min at ambient temperature. Then, the plates were read using Envision reader with excitation at 330nm and emission at 615nm (Eu(3)-Cryptate donor signal) and 665nm (d2 acceptor signal). The ratio of […] was calculated for each well.
For the compound `CCOC1CS(=O)(=O)CC1OCC` (configuration not stated), the activity change was 0.485%.
Consider `COc1cccc(C(NC(C)=O)c2nc(-c3cnc4ccccc4c3)cs2)c1` (configuration not stated), for which the activity change is 0.873%.
In the case of `O=C(NCCCNC(=O)NC1CCCCC1)NC1CCCCC1`, the activity change was -1.85%.
Regarding `COc1ccc(NC(=O)CS(=O)(=O)c2ccccc2)cc1`, the activity change was -61% (active).
For `COc1ccc2c(c1)C(=O)CC(c1ccccc1)O2` (configuration not stated), the activity change was 0.324%.
`COc1cc2nc(CN(C)Cc3ccc(F)cc3)[nH]c(=O)c2cc1OC`: the activity change is -1.05%.
In the case of `O=C1CS(=O)CN1c1ccc(Oc2ccccc2)cc1` (configuration not stated), the activity change was -3.89%.
In the case of `Nn1c(SCC(=O)Nc2ccc3c(c2)CCC3)nnc1C1CC1`, the activity change is -0.2%.
Consider `O=C(Nc1cc(-c2nc3ncccc3o2)ccc1Cl)c1ccco1`, for which the activity change is -2.43%.
`CC1(C(=O)Nc2cccc3cccnc23)CCN1C(=O)CCC1CCCC1` (configuration not stated): the activity change was 1.06%.
`CCn1cc(C(=O)NCCO)c(=O)c2cc(F)c(N3CCN(C)CC3)cc21`: the activity change was -0.12%.
In the case of `CN1CCN(c2cc3c(cc2F)c(=O)c(C(=O)O)cn3CCF)CC1`, the activity change is -35.1% (active).
`O=C(CSCc1ccccc1Cl)NNC(=O)c1ccccc1`: the activity change is -0.322%.
On to `COc1ccc(C(CC(=O)Nc2ccc(C)cc2)NC(=O)C(F)(F)F)cc1` (configuration not stated), for which the activity change was 0.31%.
In the case of `O=C(NCCC1CCCCN1S(=O)(=O)c1ccc(Cl)cc1)C(=O)NCc1ccco1` (configuration not stated) it was 2.22%; in that of `COC(=O)CN(c1nc(C)c(Cl)c(OC)n1)S(=O)(=O)c1ccc(C)cc1`, 2.28%.
As to `Cc1ccc(CNC(=O)CCN2C(=O)[C@@H]3Cc4ccccc4CN3C2=O)cc1`, the activity change is -0.496%.
As to `COc1ccc(NC(=O)C2CCC(CNS(=O)(=O)c3csc(C(N)=O)c3)CC2)cc1OC` (configuration not stated), the activity change is -80.6% (active).
`COc1cccc(C(=O)NCCS(=O)(=O)NCC2CCCO2)c1` (configuration not stated): the activity change is -0.161%.
For `Cc1nn(-c2ccccc2)c2sc(C(=O)N(Cc3ccco3)C(C)C(=O)NC(C)(C)C)cc12` (configuration not stated) the value was 1%; for `CC(=O)c1ccc(NC(=O)CCc2nnc3ccc(NCc4ccco4)nn23)cc1`, -1.16%; for `Cc1ccc(S(=O)(=O)NCC(=O)Nc2ccc3c(c2)OCCO3)cc1`, -2.11%.
Regarding `O=C(CCN1C(=O)[C@@H]2Cc3ccccc3CN2C1=O)NCCc1ccccc1`, the activity change was -0.128%.
For `O=C(Nc1ccc(Cl)cc1)/C(=C1\CCCN1)[N+](=O)[O-]` the value was 0.411%; for `COc1cccc(CNS(=O)(=O)c2csc(C(N)=O)c2)c1`, 0.982%.
Turning to `O=C(CSCc1c(Cl)cccc1Cl)NN1C(=O)c2ccccc2C1=O`, the activity change was -44% (active).
Turning to `CC(C)(C)C(=O)NC1CC2CCCC(C1)N2C(=O)Nc1ccccc1F` (configuration not stated), the activity change is -5.23%.
For `OC(c1ccccc1)c1nc(-c2cnc3ccccc3c2)cs1` (configuration not stated) the value was -40.1% (active).
On to `Cc1ccc(-c2nn(-c3ccccc3)cc2/C=C/C(=O)Nc2cccc(S(N)(=O)=O)c2)cc1`, for which the activity change was 0.245%.
Consider `COc1ccc(CC(=O)c2ccc(O)cc2O)cc1OC`, for which the activity change was -38.8% (active).
Turning to `O=C(c1ccc(Cl)cc1)n1cnc2ccccc21`, the activity change was -0.842%.
For `O=C(NCCCN1CCCCC1)C1CC(=O)N(CCc2ccccc2)C1` (configuration not stated) the value was 0.88%; for `O=C(Nc1cccc(Cl)c1Cl)c1ccccc1NC(=O)C1CC=CCC1C(=O)O` (configuration not stated), 1.29%.
In the case of `COc1ccc(NC(=O)CC(NC(C)c2ccccc2)C(=O)O)cc1` (configuration not stated), the activity change was -0.408%.
With `CCCCC(CC)CNC(=O)CCCCn1c(=O)[nH]c2ccsc2c1=O` (configuration not stated), the activity change is 1.33%.
For `O=C(CCCCCn1c(=S)[nH]c2ccsc2c1=O)NC1CCCCC1`, the activity change was -30.8% (active).
In the case of `Cc1ccc(O)c(/C=N/NC(=O)COc2ccc3c(C)cc(=O)oc3c2)c1` it was 2.07%; in that of `COc1ccc(-n2nc3c(c2NC(=O)c2ccc(N4C(=O)CCC4=O)cc2)CSC3)cc1`, -0.865%; in that of `COc1cc(C=O)ccc1Oc1nnnn1-c1ccccc1`, 0.228%.
As to `CCOC(=O)C1CCN(C(=O)COc2cc(C)c(Br)c(C)c2)CC1`, the activity change was -2.02%.
For the compound `COc1ccc2c(C)cc3nnnn3c2c1`, the activity change was -38.8% (active).
In the case of `NC1=NC(c2ccc([N+](=O)[O-])cc2)N(c2ccc(F)cc2)C(N)=N1` (configuration not stated), the activity change is 1.53%.
In the case of `Cc1ccc2c(c1)c1ncnc(N3CCc4ccccc4C3)c1n2C` it was 1.95%; in that of `COc1ccc(CCNS(=O)(=O)c2ccc(F)cc2)cc1OC`, -67.3% (active).
In the case of `CCN1C(=NCc2ccc(OC)cc2)N[C@@H](CCc2ccccc2)[C@H](C(=O)NCc2ccc(OC)cc2)[C@H]1C` it was -0.204%; in that of `COc1ccc(NC(=O)C(=O)NCC(=O)Nc2cccc(C(F)(F)F)c2)cc1`, -44.8% (active).
In the case of `O=C(NCc1cccnc1)c1cnc2ccccc2n1`, the activity change is -37.4% (active).
Turning to `COc1ccc(CCNS(=O)(=O)c2ccc(Cl)s2)cc1OC`, the activity change is -1.56%.
On to `O=C1NC(c2ccccc2)=NC1(Nc1ccccn1)C(F)(F)F` (configuration not stated), for which the activity change was -1.42%.
In the case of `Nc1nonc1-n1nnc(C(=O)N/N=C/c2cc(Br)ccc2O)c1CSC1=NCCS1` it was 1.21%; in that of `CCOc1ccccc1NC(=O)CCc1nnc2ccc(NCc3ccco3)nn12`, 1.37%.
For the compound `O=C(Nc1cccnc1Oc1ncnc2cc(Cl)ccc12)c1ccc(F)cc1`, the activity change is 1.03%.
Take `O=C(Nc1ccccc1-c1nnn(CC(=O)N2CCCc3ccccc32)n1)c1cccc(Cl)c1`: the activity change is -0.628%.
Regarding `CCOCCCN1C(=O)C2C(C(=O)Nc3ccc(OCC)cc3)C3C=CC2(O3)C1C(=O)NC1CCCCC1` (configuration not stated), the activity change is -2.83%.
For the compound `O=C(OCCN1CCOCC1)C1(c2ccccc2)CCCCC1`, the activity change was 0.343%.
As to `CC(C)CNC(=O)COC(=O)c1ccccc1OCC(=O)Nc1ccc(Br)cc1`, the activity change is 0.0186%.
Regarding `CC(C)N(C(=O)Cn1c(SCC(=O)N2CCN(c3ccccc3)CC2)nc2ccccc21)C(C)C`, the activity change was -3.64%.
In the case of `CCCSc1nsc(N)n1` it was -1.36%.
For `COc1ccc(C2N=C(N)N=C(N)N2c2ccccc2)cc1OC` (configuration not stated), the activity change was -35.3% (active).
For `O=C(CSCc1c(F)cccc1Cl)NCC1CCCO1` (configuration not stated) the value was -0.136%.
As for `CCO[C@H]1OC(C(=O)N2CCN(Cc3ccccc3)CC2)=C[C@@H](c2cn(C(C)=O)c3ccccc23)[C@@H]1CCCO`, the activity change was 0.631%.
For `COC(=O)C[C@H]1C[C@@H]2c3cc(N(C)C)ccc3O[C@@H]2[C@H](CO)O1` the value was -1.3%; for `O=C1CC(c2ccccc2)C(=O)N2C(=O)CC(c3ccccc3)C(=O)N12` (configuration not stated), -3.94%; for `O=C(CC(n1cncn1)C(Cl)(Cl)Cl)c1ccc([N+](=O)[O-])cc1` (configuration not stated), -37.2% (active).
For the compound `CCN(CC)CCN1C(=O)C2C(C(=O)Nc3ccc(Br)cc3)C3C=CC2(O3)C1C(=O)NC1CCCCC1` (configuration not stated), the activity change is -40.8% (active).
For `COc1ccc2ccn(C)c2c1` the value was 1.51%; for `CN(C(=O)c1cccc(OC2CCN(S(=O)(=O)N(C)C)CC2)c1)C1CCOC1` (configuration not stated), -4.71%; for `O=C(O)c1ccccc1-c1ccccc1C(=O)NCc1cccnc1`, -1.06%.
For `CCCc1ccc(OCC(O)CN2CCN(C(=O)OCC)CC2)cc1` (configuration not stated) the value was 0.305%; for `CNC[C@H](CC1CCCCC1)NC[C@H](NCCC1CCCC1)[C@H](C)O`, -0.857%; for `O=C(CCc1nnc2ccc(NCc3ccco3)nn12)Nc1cc(F)ccc1F`, -33.9% (active).
With `CC(CO)(CO)NC(=O)c1ccc(=O)[nH]n1`, the activity change was 1.59%.
In the case of `Cn1nc([N+](=O)[O-])nc1Sc1ccc(C(C)(C)C)cc1`, the activity change was -4.31%.
`Cc1cc(=O)oc2ccc(OCC(=O)O)cc12`: the activity change was -57.7% (active).
As for `CN(C)S(=O)(=O)c1cccc(-c2nn(-c3ccccc3)cc2/C=C2\SC(=S)N(CC(=O)O)C2=O)c1`, the activity change is -61.8% (active).
Turning to `CC(C)c1cccc(-c2csc(C(O)c3ccccc3)n2)c1` (configuration not stated), the activity change was -0.363%.
For the compound `CSCCC(=O)N1CCCC(CNC(=O)c2ccccc2Cl)C1` (configuration not stated), the activity change was -0.386%.
Take `NC(=O)c1nsc(C(=O)N(CCCN2CCOCC2)C(C(=O)NC2CCCCC2)c2ccc(Cl)cc2)c1N` (configuration not stated): the activity change is -0.121%.
With `Cc1nc2nc3c(cn2n1)C(=O)CC(c1ccccc1)C3` (configuration not stated), the activity change is -0.882%.
On to `COc1ccccc1N1CCN(C(=O)CSc2ncnc3c2cnn3-c2ccc(C)c(C)c2)CC1`, for which the activity change was -0.613%.
As for `CCOC(=O)c1c(CN2CCOCC2)n(-c2ccccc2)c2ccc(O)cc12`, the activity change was -1.1%.
On to `O=C(CSC1=NS(=O)(=O)c2cc(F)ccc2N1)Nc1ccccc1F`, for which the activity change was 0.641%.
With `Cc1nn(CC(=O)NC2CCCCC2)c(=O)c2cccn12`, the activity change is 0.008%.
`CCc1ccc(C(=O)N2CCN(S(=O)(=O)c3sc(C(=O)O)c(C)c3C(=O)O)CC2)cc1`: the activity change is -1.96%.
For `CC(=O)Nc1ccc(NC(=O)C(NS(=O)(=O)c2ccc3c(c2)OCCO3)C(C)C)cc1` (configuration not stated) the value was -1.81%; for `CC(C)NC(=O)CCCn1c(=S)[nH]c2cc3c(cc2c1=O)OCO3`, -1.56%; for `COc1ccc(C2=NOC3(CC(=O)N(c4ccc(Cl)cc4)C3=O)C2)c(OC)c1` (configuration not stated), 1.68%.
As to `Cc1cccc2c1cnn2C(=O)CCC(=O)NC1CCCCC1`, the activity change is 0.998%.
`Cc1cc(OC(=O)c2ccc(OC(C)C)cc2)c([N+](=O)[O-])c(=O)[nH]1`: the activity change was -0.062%.
On to `CCOc1cccc(NC(=O)Cn2nc(-c3ccc4c(c3)OCCO4)ccc2=O)c1`, for which the activity change is 2.22%.
With `CC(C)(C)OC(=O)CNC(=O)c1[nH]cnc1C(=O)N[C@@H](CCCCN)C(=O)OC(C)(C)C`, the activity change was 0.783%.
Turning to `Cc1ccccc1CNC(=O)CCC(=O)N1Cc2ccccc2Oc2ncccc21`, the activity change is -84.3% (active).
